Laboratory results reported in the supplement of paper PMC4100887.
Counter-ions that a name gives are not always drawn. ± gives the standard deviation of the averaged measurements.

Each molecule was assayed on IMR-90 (assay: relative cell viability (ATPlite) vs untreated control (fraction); higher = less toxic). Settings: 1 µM; 72 h.

Structure (SMILES)	relative cell viability
COc1cc2ncnc(Nc3ccc(Oc4ccccc4)cc3)c2cc1OC [Src Kinase Inhibitor I]	0.956 ± 0.063
Fc1ccc(-c2nc3n(c2-c2ccncc2)CCS3)cc1	0.999 ± 0.12
N#Cc1cc([N+](=O)[O-])c2sc(C(N)=O)[n+]([O-])c2c1 [Polo-like Kinase Inhibitor II, BTO-1]	1.01 ± 0.12
COc1nccc(-c2c(-c3ccc(F)cc3)ncn2C2CCC(O)CC2)n1 (centres undefined)	0.964 ± 0.038
NC(=O)Nc1sc(-c2ccccc2)cc1C(N)=O [IKK-2 Inhibitor VI]	0.942 ± 0.1
CC[C@@H](CO)Nc1nc(NCc2ccc(-c3ccccn3)cc2)c2ncn(C(C)C)c2n1 [CR8, (S)-Isomer]	0.107 ± 0.035
Cn1cnc2cc3c(Nc4cccc(Br)c4)ncnc3cc21	0.973 ± 0.054
Nc1n[nH]c(N)c1N=Nc1ccc(O)cc1 [Cdk9 Inhibitor II]	0.93 ± 0.099
COc1cc2ncnc(Nc3cccc(O)c3)c2cc1OC [WHI-P180, Hydrochloride]	0.912 ± 0.092
O=C1c2ccccc2-c2nc3nnnn3nc21 [PDK1/Akt/Flt Dual Pathway Inhibitor]	0.856 ± 0.069
Cc1ccc(NC2=CC(=O)c3sc(C)nc3C2=O)cc1 [Cdk4 Inhibitor III]	0.997 ± 0.032
CCCCCCCCCCCCCCCCn1cc[n+](Cc2ccccc2)c1C [eEF-2 Kinase Inhibitor, NH125]	0.948 ± 0.11
COc1ccc2c(c1)c1c3c(c4c5ccccc5n(C)c4c1n2CC(O)CN(C)C)C(=O)NC3=O (centres undefined) [Gö 7874, Hydrochloride]	0.87 ± 0.034
COc1ccc(COc2ccc(Cc3cnc(N)nc3N)cc2OC)cc1 [cFMS Receptor Tyrosine Kinase Inhibitor]	1.05 ± 0.12
O=C1C(=Cc2ccc(O)cc2)C2=Nc3ccccc3C2=C1C1=C2C(=Nc3ccccc32)C(=Cc2ccc(O)cc2)C1=O [Scytonemin, Lyngbya sp.]	0.834 ± 0.054
NS(=O)(=O)c1ccc(N=Nc2c(O)[nH]c3ccc(Br)cc23)cc1 [Cdk2 Inhibitor II]	1.22 ± 0.2

Structure (SMILES)	relative cell viability
COc1ccc(CNC(=O)Nc2ncc([N+](=O)[O-])s2)cc1 [GSK-3b Inhibitor VIII]	0.978 ± 0.09
COc1cc2ncnc(Nc3ccc(O)c(Br)c3)c2cc1OC [JAK3 Inhibitor II]	1.01 ± 0.09
C[S+]([O-])c1ccc(-c2nc(-c3ccc(F)cc3)c(-c3ccncc3)[nH]2)cc1 (centres undefined)	0.994 ± 0.062
Cn1c(O)c(-c2[nH]c3ccccc3c2N=O)c2ccc(Br)cc21 [GSK-3 Inhibitor IX, Control, MeBIO]	0.976 ± 0.047
CC(C)n1cnc2c(NCc3ccccc3)nc(NCCCO)nc21 [Bohemine]	1.03 ± 0.066
COc1cc2ncnc(N3CCN(C(=O)Nc4ccc(Oc5ccccc5)cc4)CC3)c2cc1OC [PDGF Receptor Tyrosine Kinase Inhibitor III]	1.01 ± 0.086
c1ccc(-c2n[nH]c3c2oc2ccccc23)cc1	0.943 ± 0.083
CCC(=O)Nc1ccc2ncnc(Nc3cccc(Br)c3)c2c1	0.982 ± 0.058
COc1cc2ncnc(Nc3ccc(NC(=O)c4ccccc4)cc3)c2cc1OC [Aurora Kinase Inhibitor II]	0.92 ± 0.071
COc1cc(Nc2ncc3ccn(-c4cccc(CCC#N)c4)c3n2)cc(OC)c1OC [Keratinocyte Differentiation Inducer]	1.02 ± 0.058
COc1cc(SC)ccc1C(=O)N1CCC(Cc2ccccc2)CC1 [p38 MAP Kinase Inhibitor VI, JX401]	1.03 ± 0.094
Cn1c2ccccc2c2c3c(c4c5ccccc5n(CCC#N)c4c21)CNC3=O	1.03 ± 0.093
Cc1ccc(S(=O)(=O)/C=C/C#N)cc1	1.01 ± 0.032
Nc1[nH]nc2nnc(-c3c(-c4ccccc4)nn4ccccc34)cc12	1.03 ± 0.046
O=C(Nc1ccc(Cl)cc1)c1ccccc1NCc1ccncc1 [VEGF Receptor Tyrosine Kinase Inhibitor II]	0.987 ± 0.064
CC(C)n1cnc2c(NCc3ccccc3O)nc(NCCCO)nc21 [Cdk Inhibitor, p35]	1.04 ± 0.054

The molecules below were run on K562 in the same assay as above. Settings: 1 µM; 72 h.

Structure (SMILES)	relative cell viability
COc1cc2ncnc(Nc3ccc(Oc4ccccc4)cc3)c2cc1OC [Src Kinase Inhibitor I]	0.839 ± 0.088
Fc1ccc(-c2nc3n(c2-c2ccncc2)CCS3)cc1	0.845 ± 0.071
N#Cc1cc([N+](=O)[O-])c2sc(C(N)=O)[n+]([O-])c2c1 [Polo-like Kinase Inhibitor II, BTO-1]	0.88 ± 0.081
COc1nccc(-c2c(-c3ccc(F)cc3)ncn2C2CCC(O)CC2)n1 (centres undefined)	0.86 ± 0.11
NC(=O)Nc1sc(-c2ccccc2)cc1C(N)=O [IKK-2 Inhibitor VI]	0.861 ± 0.097
CC[C@@H](CO)Nc1nc(NCc2ccc(-c3ccccn3)cc2)c2ncn(C(C)C)c2n1 [CR8, (S)-Isomer]	0.0828 ± 0.015
Cn1cnc2cc3c(Nc4cccc(Br)c4)ncnc3cc21	1.02 ± 0.078
Nc1n[nH]c(N)c1N=Nc1ccc(O)cc1 [Cdk9 Inhibitor II]	0.839 ± 0.073
COc1cc2ncnc(Nc3cccc(O)c3)c2cc1OC [WHI-P180, Hydrochloride]	0.747 ± 0.073
O=C1c2ccccc2-c2nc3nnnn3nc21 [PDK1/Akt/Flt Dual Pathway Inhibitor]	0.028 ± 0.0014
Cc1ccc(NC2=CC(=O)c3sc(C)nc3C2=O)cc1 [Cdk4 Inhibitor III]	0.782 ± 0.1
CCCCCCCCCCCCCCCCn1cc[n+](Cc2ccccc2)c1C [eEF-2 Kinase Inhibitor, NH125]	0.506 ± 0.092
COc1ccc2c(c1)c1c3c(c4c5ccccc5n(C)c4c1n2CC(O)CN(C)C)C(=O)NC3=O (centres undefined) [Gö 7874, Hydrochloride]	0.901 ± 0.025
COc1ccc(COc2ccc(Cc3cnc(N)nc3N)cc2OC)cc1 [cFMS Receptor Tyrosine Kinase Inhibitor]	0.789 ± 0.061
O=C1C(=Cc2ccc(O)cc2)C2=Nc3ccccc3C2=C1C1=C2C(=Nc3ccccc32)C(=Cc2ccc(O)cc2)C1=O [Scytonemin, Lyngbya sp.]	0.986 ± 0.052
NS(=O)(=O)c1ccc(N=Nc2c(O)[nH]c3ccc(Br)cc23)cc1 [Cdk2 Inhibitor II]	0.839 ± 0.084

Structure (SMILES)	relative cell viability
COc1ccc(CNC(=O)Nc2ncc([N+](=O)[O-])s2)cc1 [GSK-3b Inhibitor VIII]	0.82 ± 0.048
COc1cc2ncnc(Nc3ccc(O)c(Br)c3)c2cc1OC [JAK3 Inhibitor II]	0.815 ± 0.037
C[S+]([O-])c1ccc(-c2nc(-c3ccc(F)cc3)c(-c3ccncc3)[nH]2)cc1 (centres undefined)	0.921 ± 0.054
Cn1c(O)c(-c2[nH]c3ccccc3c2N=O)c2ccc(Br)cc21 [GSK-3 Inhibitor IX, Control, MeBIO]	0.964 ± 0.014
CC(C)n1cnc2c(NCc3ccccc3)nc(NCCCO)nc21 [Bohemine]	0.9 ± 0.074
COc1cc2ncnc(N3CCN(C(=O)Nc4ccc(Oc5ccccc5)cc4)CC3)c2cc1OC [PDGF Receptor Tyrosine Kinase Inhibitor III]	0.736 ± 0.03
c1ccc(-c2n[nH]c3c2oc2ccccc23)cc1	0.868 ± 0.038
CCC(=O)Nc1ccc2ncnc(Nc3cccc(Br)c3)c2c1	0.903 ± 0.031
COc1cc2ncnc(Nc3ccc(NC(=O)c4ccccc4)cc3)c2cc1OC [Aurora Kinase Inhibitor II]	0.909 ± 0.055
COc1cc(Nc2ncc3ccn(-c4cccc(CCC#N)c4)c3n2)cc(OC)c1OC [Keratinocyte Differentiation Inducer]	0.173 ± 0.21
COc1cc(SC)ccc1C(=O)N1CCC(Cc2ccccc2)CC1 [p38 MAP Kinase Inhibitor VI, JX401]	0.807 ± 0.042
Cn1c2ccccc2c2c3c(c4c5ccccc5n(CCC#N)c4c21)CNC3=O	0.854 ± 0.1
Cc1ccc(S(=O)(=O)/C=C/C#N)cc1	0.721 ± 0.15
Nc1[nH]nc2nnc(-c3c(-c4ccccc4)nn4ccccc34)cc12	0.915 ± 0.036
O=C(Nc1ccc(Cl)cc1)c1ccccc1NCc1ccncc1 [VEGF Receptor Tyrosine Kinase Inhibitor II]	0.852 ± 0.056
CC(C)n1cnc2c(NCc3ccccc3O)nc(NCCCO)nc21 [Cdk Inhibitor, p35]	0.855 ± 0.056
